Consider eight molecules from PubChem BioAssay (EPA / NIEHS).

Several values for one entry are separate records, joined by “and”; a condition that tells them apart may be missing. Equal entries are not always repeated. Inconclusive results are not listed. Some structures have more than one record in an assay (separate samples or runs), and their calls can disagree. Activity calls are given as the source filed them. Rule for the calls: active = hit-call score of the fitted dose curve at least 0.9, where 1 is the maximum; inconclusive = response in the unintended direction; inactive = score below 0.9.

The nature of experiment [1]: TOX21_p53_BLA_p2_viability: Viability Assessment in the Tox21 HCT-116 p53 Agonism Beta-lactamase Assay, Phase 2 (AID 2283591).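 Note: compound exposure lasted 16 h at 37 °C; actives lower the ATP signal meaning cytotoxicity.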 Put shortly: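 Cytotoxicity readout: CellTiter-Glo ATP luminescence, 30 min at room temperature, after the beta-lactamase read. Cells were HCT116 exposed 16 h at 37C to compounds pin-transferred at 217-fold dilution from DMSO stocks.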
Experiment [2] addresses Cellular tumor antigen p53 (Homo sapiens) (UniProt P04637). The experiment is described as follows: TOX21_p53_BLA_p2_ratio: Tox21 HCT-116 p53 Agonism Beta-lactamase Assay, Ratio, Phase 2 (AID 2283592). An outline of the steps:
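Read-out is the blue/green (460/530 nm, 405 nm excitation) ratio after 2 h CCF4-AM loading, fitted as gain versus DMSO. Compounds, pinned at 217-fold dilution from DMSO stocks, stayed 16 h on HCT-116 beta-lactamase reporter cells seeded 5 h earlier.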

Experiment [3] in a line: TOX21_p53_BLA_p3_viability: Viability Assessment in the Tox21 HCT-116 p53 Agonism Beta-lactamase Assay, Phase 3 (AID 2283593).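 Note: cells exposed to compound for 16 h before reading.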 Put shortly:
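Cellular ATP was quantified by CellTiter-Glo luminescence, read after 30 min at room temperature. Beforehand, HCT116 cells (4000/well) received compound 5 h post-seeding, 217-fold diluted from DMSO, then incubated 16 h at 37C.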

Experiment [4] concerns the target Cellular tumor antigen p53 (Homo sapiens) (UniProt P04637). The experiment is described as follows: TOX21_p53_BLA_p3_ratio: Tox21 HCT-116 p53 Agonism Beta-lactamase Assay, Ratio, Phase 3 (AID 2283596). An outline of the steps:
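Cells were seeded at 4000/well, rested 5 h at 37C, then dosed with DMSO compound solutions (217-fold dilution) for 16 h. CCF4-AM substrate was loaded for 2 h at room temperature, and the 460/530 nm emission ratio was fitted for gain of signal versus DMSO.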

Experiment [5] is described as follows: TOX21_p53_BLA_p4_viability: Viability Assessment in the Tox21 HCT-116 p53 Agonism Beta-lactamase Assay, Phase 4 (AID 2283597).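 Note: hits lower the luminescence signal meaning cytotoxicity.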 Put shortly:
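Cytotoxicity as reduced cellular ATP (CellTiter-Glo luminescence, 30 min room temperature), measured in the same wells following the CCF4 FRET p53 reading. Human HCT-116 cells received compounds in DMSO (217-fold dilution) for 16 h.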

In experiment [6] the target is Cellular tumor antigen p53 (Homo sapiens) (UniProt P04637). Briefly: TOX21_p53_BLA_p5_ratio: Tox21 HCT-116 p53 Agonism Beta-lactamase Assay, Ratio, Phase 5 (AID 2283599). Put shortly:
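Beta-lactamase reporter ratio (blue 460 nm over green 530 nm, 405 nm excitation) after 2 h CCF4-AM loading, in HCT-116 cells exposed 16 h at 37 C to compounds pinned at 217-fold dilution. Increases relative to DMSO baseline scored.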

Experiment [7] is described as follows: TOX21_p53_BLA_p5_viability: Viability Assessment in the Tox21 HCT-116 p53 Agonism Beta-lactamase Assay, Phase 5 (AID 2283600). Put shortly:
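Viability came from CellTiter-Glo ATP luminescence, read after 30 min at room temperature. Before this, HCT-116 p53-bla cells (4000/well) had 16 hours of compound exposure at 37C, with DMSO stocks diluted 217-fold on transfer.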

In experiment [8] the target is Cellular tumor antigen p53 (Homo sapiens) (UniProt P04637). Briefly: TOX21_p53_BLA_p4_ratio: Tox21 HCT-116 p53 Agonism Beta-lactamase Assay, Ratio, Phase 4 (AID 2283601). An outline of the steps:
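Signal is the blue/green (460nm/530nm) ratio of cleaved versus uncleaved CCF4-AM substrate, read after 2 h substrate loading. Cells were HCT116 carrying the p53-responsive beta-lactamase reporter, dosed 16 h at 37C, 5% CO2; CellTiter-Glo measured in parallel.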

The nature of experiment [9]: Tanguay_ZF_120hpf_YSE_legacy: (Legacy) Oregon State University Tanguay Lab 120 Hour Post-fertilization zebrafish Assay for Yolk Sac Edema (AID 2283634).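 For AC50: actives raise the incidence of yolk sac edema above the DMSO baseline.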 Put shortly: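 Presence or absence of yolk sac edema was recorded at 120 hpf in surviving larvae. These were wild-type Tropical 5D embryos, chorion removed at 4 hpf, held in static exposure at 28C from 6 hpf with 0.64% DMSO vehicle.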

Experiment [10] can be described thus: Tanguay_ZF_120hpf_AXIS_legacy: (Legacy) Oregon State University Tanguay Lab 120 Hour Post-fertilization zebrafish Assay for Body Axis Malformation (AID 2283635).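 For AC50: potency for an increased fraction of larvae scored with body axis malformation.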 Put shortly:
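Binary scoring of axis defects at 120 hpf under brightfield, fitted positive versus DMSO. Tropical 5D embryos, chorion removed by pronase at 4 hpf, were singly exposed in sealed, dark plates at 28C from 6 hpf; DMSO 0.64% final.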

Experiment [11] can be described thus: Tanguay_ZF_120hpf_EYE_legacy: (Legacy) Oregon State University Tanguay Lab 120 Hour Post-fertilization zebrafish Assay for Eye Malformation (AID 2283636).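 Note: binary presence or absence of eye malformation scored by brightfield in 120 hpf larvae.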 An outline of the steps:
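Binary brightfield scoring of eye defects at 120 hpf after static exposure from 6 hpf of single pronase-dechorionated wild-type embryos (28C, 0.64% DMSO). Non-mortality endpoints omitted where embryos died; fit vs DMSO.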

The nature of experiment [12]: Tanguay_ZF_120hpf_SNOU_legacy: (Legacy) Oregon State University Tanguay Lab 120 Hour Post-fertilization zebrafish Assay for Snout Malformation (AID 2283637). Put shortly:
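Binary snout-malformation call at 120 hpf in wild-type 5D embryos, chorion removed by pronase, under static exposure from 6 hpf at 28C (0.64% DMSO). Embryos dying by 24 or 120 hpf excluded.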

The nature of experiment [13]: Tanguay_ZF_120hpf_JAW_legacy: (Legacy) Oregon State University Tanguay Lab 120 Hour Post-fertilization zebrafish Assay for Jaw Malformation (AID 2283638).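 For AC50: active means more embryos with jaw malformation than DMSO controls.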 An outline of the steps: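 Binary jaw-malformation call at 120 hpf by brightfield microscopy. Embryos (Tropical 5D strain, chorion removed at 4 hpf) were dosed statically at 6 hpf, one per well, at 28C with 0.64% DMSO. Embryos that died were not scored.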

A short description of experiment [14]: Tanguay_ZF_120hpf_OTIC_legacy: (Legacy) Oregon State University Tanguay Lab 120 Hour Post-fertilization zebrafish Assay for Otic Vesicle Malformation (AID 2283639). Put shortly: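 Binary scoring of otic vesicle defects at 120 hpf in zebrafish (Tropical 5D) held under static exposure at 28C, sealed and shaded, with final DMSO 0.64%. Embryos dying by 24 or 120 hpf excluded; fitted positively against DMSO.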

A short description of experiment [15]: Tanguay_ZF_120hpf_PE_legacy: (Legacy) Oregon State University Tanguay Lab 120 Hour Post-fertilization zebrafish Assay for Pericardial Edema (AID 2283640).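 For AC50: potency for increased incidence of pericardial edema versus DMSO baseline.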 An outline of the steps: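 Scoring was binary, by brightfield microscopy at 120 hpf, and skipped where mortality occurred. Wild-type embryos were kept under sealed, foil-covered static exposure at 28C in 0.64% (vol/vol) DMSO.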

Experiment [16] is described as follows: Tanguay_ZF_120hpf_SOMI_legacy: (Legacy) Oregon State University Tanguay Lab 120 Hour Post-fertilization zebrafish Assay for Somite Malformation (AID 2283647). An outline of the steps: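 Binary somite-defect scoring at 120 hpf, omitted for embryos that died, in wild-type (Tropical 5D) zebrafish with chorion removed by pronase at 4 hpf; static exposure began 6 hpf, single embryos per well, 28C, 0.64% DMSO; fitted positive versus DMSO.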

Experiment [17] in a line: Tanguay_ZF_120hpf_PFIN_legacy: (Legacy) Oregon State University Tanguay Lab 120 Hour Post-fertilization zebrafish Assay for Pectoral Fin Malformation (AID 2283648).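 Note: each larva judged yes or no for fin defect by brightfield with dead larvae skipped.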 An outline of the steps:
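Pectoral fin malformation was recorded as a binary endpoint at 120 hpf in wild-type Tropical 5D larvae, which had been dechorionated and exposed statically from 6 hpf at 28C in 0.64% DMSO. Dead embryos were excluded.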

A short description of experiment [18]: Tanguay_ZF_120hpf_CFIN_legacy: (Legacy) Oregon State University Tanguay Lab 120 Hour Post-fertilization zebrafish Assay for Caudal Fin Malformation (AID 2283649). An outline of the steps: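 Binary brightfield scoring of caudal fin defects at 120 hpf after static, light-shielded exposure at 28C from 6 hpf. Tropical 5D embryos, chorion removed with pronase at 4 hpf, final DMSO 0.64%.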

Experiment [19] is described as follows: Tanguay_ZF_120hpf_MORT_legacy: (Legacy) Oregon State University Tanguay Lab 120 Hour Post-fertilization zebrafish Assay for Mortality (AID 2283633). An outline of the steps: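 Static waterborne exposure from 6 to 120 hpf at 28C of single dechorionated wild-type (5D) embryos per well, 0.64% DMSO final. Death recorded present/absent by brightfield at 24 and 120 hpf.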

Experiment [20] can be described thus: Tanguay_ZF_120hpf_BRAI_legacy: (Legacy) Oregon State University Tanguay Lab 120 Hour Post-fertilization zebrafish Assay for Brain Malformation (AID 2283641). Put shortly: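 Binary brightfield scoring of brain malformation at 120 hpf in Tropical 5D larvae held under static exposure at 28C (0.64% v/v DMSO), non-mortality endpoints skipped if dead. Positive control: 5uM trimethyltin chloride; fit versus DMSO.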

Cellular tumor antigen p53 (Homo sapiens), sequence (P04637 whole entry, looked up): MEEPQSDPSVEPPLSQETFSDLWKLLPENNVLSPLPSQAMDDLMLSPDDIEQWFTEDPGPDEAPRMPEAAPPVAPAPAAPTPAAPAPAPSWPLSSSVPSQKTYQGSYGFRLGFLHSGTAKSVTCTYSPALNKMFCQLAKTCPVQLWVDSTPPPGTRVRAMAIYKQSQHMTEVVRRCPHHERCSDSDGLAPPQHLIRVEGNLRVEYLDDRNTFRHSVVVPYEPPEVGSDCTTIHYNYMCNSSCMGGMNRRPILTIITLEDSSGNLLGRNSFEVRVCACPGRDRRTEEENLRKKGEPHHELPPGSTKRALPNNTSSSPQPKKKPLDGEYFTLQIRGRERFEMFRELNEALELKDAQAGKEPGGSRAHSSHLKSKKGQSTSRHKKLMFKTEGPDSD

For the molecule `Nc1ccc([N+](=O)[O-])cc1`, the call in [1], in [2], in [3], in [4], in [5] and in [6] was inactive. Besides, the call in [7], in experiment [8], in experiment [9], in experiment [10], in [11] and in experiment [12] was inactive. The molecule was classed as inactive in [13], in experiment [14], in experiment [15], in experiment [16], in experiment [17] and in experiment [18].

For the molecule `Cc1cc(N=Nc2ccccc2C)ccc1N`, the AC50 (commonly the concentration at which the activity in the assay is half-maximal) was 81 µM (active) in experiment [1]; 46.1 µM (active) in [5]; 73.3 µM (active) and 76.2 µM (active) in experiment [6]; 74.4 µM (active) in [8]; 55.7 µM (active) in experiment [15]. Moreover, the result in experiment [1], in experiment [3], in [4], in experiment [5], in experiment [7] and in [8] was inactive. Also, the molecule was called inactive in experiment [9], in [10], in experiment [11], in experiment [13], in experiment [14] and in experiment [17].

With `[As]#[In]`, the result in [1], in [2], in experiment [3], in experiment [4], in experiment [8] and in [19] was inactive. The call in [9], in [10], in experiment [12], in experiment [13], in [14] and in [15] was inactive. Also, the molecule was classed as inactive in experiment [16], in experiment [17] and in [18].

Regarding `COC(=O)c1ccccc1N`, the molecule was classed as inactive in experiment [1], in experiment [2], in [3], in experiment [4], in experiment [7] and in experiment [8]. The result in [19], in experiment [9], in experiment [10], in experiment [11], in experiment [12] and in [13] was inactive. Also, the outcome in [14], in [15], in experiment [16] and in experiment [18] was inactive.

For the molecule `CNC(=O)Oc1cccc2c1OC(C)(C)C2`, the result in [1], in experiment [2], in [3], in [4], in experiment [6] and in experiment [7] was inactive. The result in [8], in experiment [19], in experiment [9], in experiment [11], in experiment [14] and in experiment [15] was inactive. Besides, the call in experiment [20], in experiment [16], in experiment [17] and in experiment [18] was inactive. For the same molecule, the AC50 was 6.79 µM (active) in [10], 43.9 µM (active) in experiment [12] and 36 µM (active) in experiment [13].

With `Oc1ccccc1Cl`, the molecule was called inactive in experiment [1], in [2], in experiment [3], in [4], in experiment [6] and in experiment [7]. Further, the outcome in experiment [8], in [19], in experiment [11], in experiment [14], in [20] and in experiment [18] was inactive.

As to `Oc1ccc2ccc3cccc4ccc1c2c34`, the outcome in [1], in experiment [2], in experiment [3], in [4], in experiment [5] and in [6] was inactive. In addition, the molecule was classed as inactive in experiment [7] and in experiment [8]. Besides, the AC50 in [9] is 13.7 µM (active); in [10], 13.1 µM (active); in experiment [11] it was 44.9 µM (active); in experiment [13], 46.8 µM (active); in experiment [14], 11.2 µM (active); in experiment [15] it was 50.4 µM (active). Besides, the concentration at half-maximal activity (AC50) is 18.4 µM (active) in [16], 12.2 µM (active) in experiment [17] and 12.4 µM (active) in experiment [18].

In the case of `O=Cc1ccco1`, the outcome in experiment [1], in experiment [2], in experiment [3], in [4], in experiment [5] and in [6] was inactive. Besides, the result in experiment [8], in experiment [19], in [9], in experiment [10], in experiment [11] and in experiment [12] was inactive. The molecule was classed as inactive in experiment [13], in experiment [15], in [16], in experiment [17] and in experiment [18].
